Reference: the supplement of paper PMC10681739

What follows are sequences tested against T1, ETS1 (UniProt P14921) (assay: ETS1 binding intensity (PBM fluorescence), ETS1 alone (arbitrary fluorescence units); higher = stronger binding). Settings: ETS1 concentration 1 nM; RUNX1 concentration 0 nM.
T1 sequence: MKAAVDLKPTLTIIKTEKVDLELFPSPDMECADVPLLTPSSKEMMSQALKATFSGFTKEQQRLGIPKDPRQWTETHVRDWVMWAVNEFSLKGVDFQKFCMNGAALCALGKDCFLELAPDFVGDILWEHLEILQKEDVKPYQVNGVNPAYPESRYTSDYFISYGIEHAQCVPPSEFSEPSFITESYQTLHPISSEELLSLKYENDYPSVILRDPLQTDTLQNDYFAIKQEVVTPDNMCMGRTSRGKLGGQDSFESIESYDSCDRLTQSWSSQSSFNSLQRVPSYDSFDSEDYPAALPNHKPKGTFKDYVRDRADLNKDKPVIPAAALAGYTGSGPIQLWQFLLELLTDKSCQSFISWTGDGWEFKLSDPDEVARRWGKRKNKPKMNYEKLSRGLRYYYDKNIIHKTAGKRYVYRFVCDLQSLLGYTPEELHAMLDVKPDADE

Sequence | ETS1 binding intensity
AAGCTGAAAAGGGGATGTGGTTGCCTGCCTGTGGGA | 534
AGTGTAAACACGGAAGTGGCCGCAGGGGTGGGGGAT | 1820
GTGTTGGGTGGCTTCCTGCGGCGTTTCCACTCTCGC | 605
GCACAGGAAAAGCTGCTTTCCGCGTGGTAAATTCAA | 484
TTGCTAGAGGAAGCGCTGCCCCGGCAGCCGCAGCCA | 524
ATAAAGGATGTACAGTATTTAGAGAACAGTGGTTAA | 553
CGCCCTCCGGAAGAGAGGGCGGACCGCGGCCGCGCA | 570
GGTGTTAGTAGTCAAGGAAGTGGTCACCCTTGACAG | 1010
GGAGCAGGAAGCGTCGCCGGGGGGCCCACAAGGGTA | 528
GGCTTCCGGCGGGGTACCCTCCTCTGTGGGCGGGGC | 563
TCACTCCTCTTCCTTCCTGCCACCCACAGGGTCAGC | 532
CGCCGTAGGAGGAAGCCGCGGCCGCAACGCTCCTGG | 454
CCACTCCCAGCTCCATCCTGTGGGTAGAACTCAGTG | 477
TTTATCCTTATTTCCTGGCTTCGCCCACAAGCACAG | 599
TTGCGTCACGTCCGGCCTGCGAGTTACCGCCCACTC | 690
CCACGCCCCCTCCTTCCGCTGCGGGAGATAGCCACT | 787
AACACTATTTCCTTTCTTGCTGCCCACATTTTAACA | 520
GTTTCAGTATTTCCTGGTGCGGCGTACCACACCTAC | 620
CTGCTGGGCCCCTTCCTGTCAGCGGTTGCTCTTTAC | 673
CTGCACAGGGAAGTGAGTGTCGAGCTCACCGCACCG | 383

Sequence | ETS1 binding intensity
ACAGGTTCAGGAAGCGGCCGTGGTTGTTAGTGGTGT | 718
GAACATGGTCTCCGCTTCCGCCGCAACCTCGGCCTT | 525
AGCGCTTCCCCTTCCGCTGCCGCAGCCGCCGCCTCC | 498
GCGCGGCTCAGGAAGCGACGCGGTTCAGGGAGCGAA | 707
TGGGGTGGGGTGGGAAGTGCCAGCGGTCTGGGTGTC | 537
TGTTGCACATGTTCAGGATGTGGTAGACAGCTTTCA | 1410
ATGACTTAGCAACATCCTGACAACCACTACATTGTC | 476
GGAGTGAGGAGGAAGCGGAGGCGAGACCGCGCTCAA | 464
CTTGTTATCCTTCCGGAGGCGGTAACTCATGAGAGA | 497
CTCTGAAGGAAGTGATGTTAGACGGCTGTGGGTGGT | 545
GGTCACATCCTTTCCCTTCTGTGTCTCAGCCGCAGT | 421
CCCGGACCGTTTCCGTGCTGTGGTCCCGGGTTCTGG | 443
GCGCACACATGCTTCCTGTGGTGACTGGGCGCTTCA | 527
GAGAATGAAGAGGAAATGTGGGGACAGACAGAACTG | 1060
CTCCCCCAGCACATCCTCTGCCACCGCTGCCTTTCC | 579
CCAACACGGATACAAAAAATATCTCTCTACCACACT | 476
AACAGATCCTTCCTGGCCCCCACTAGCCACAGGTTT | 490
GGGGGAATGTAGGAAGTATCATCGCCCACAAGAAAG | 644
AATAAACAGGAAGGTCTCTTGGAGCTGTGGTCTTGG | 677
CTCGGAGCGGAACTACTAGGGTGGTTTCTCCTGAGG | 464

The sequences below were run against T1, ETS1 (assay: ETS1 binding intensity (PBM fluorescence) in presence of RUNX1, normalised to ETS1-only experiment (arbitrary fluorescence units); higher = stronger binding). Settings: ETS1 concentration 1 nM; RUNX1 concentration 25 nM.

Sequence | ETS1 binding intensity
AAGCTGAAAAGGGGATGTGGTTGCCTGCCTGTGGGA | 863
AGTGTAAACACGGAAGTGGCCGCAGGGGTGGGGGAT | 2690
GTGTTGGGTGGCTTCCTGCGGCGTTTCCACTCTCGC | 504
GCACAGGAAAAGCTGCTTTCCGCGTGGTAAATTCAA | 446
TTGCTAGAGGAAGCGCTGCCCCGGCAGCCGCAGCCA | 596
ATAAAGGATGTACAGTATTTAGAGAACAGTGGTTAA | 485
CGCCCTCCGGAAGAGAGGGCGGACCGCGGCCGCGCA | 636
GGTGTTAGTAGTCAAGGAAGTGGTCACCCTTGACAG | 2150
GGAGCAGGAAGCGTCGCCGGGGGGCCCACAAGGGTA | 614
GGCTTCCGGCGGGGTACCCTCCTCTGTGGGCGGGGC | 572
TCACTCCTCTTCCTTCCTGCCACCCACAGGGTCAGC | 378
CGCCGTAGGAGGAAGCCGCGGCCGCAACGCTCCTGG | 816
CCACTCCCAGCTCCATCCTGTGGGTAGAACTCAGTG | 452
TTTATCCTTATTTCCTGGCTTCGCCCACAAGCACAG | 625
TTGCGTCACGTCCGGCCTGCGAGTTACCGCCCACTC | 603
CCACGCCCCCTCCTTCCGCTGCGGGAGATAGCCACT | 751
AACACTATTTCCTTTCTTGCTGCCCACATTTTAACA | 447
GTTTCAGTATTTCCTGGTGCGGCGTACCACACCTAC | 566
CTGCTGGGCCCCTTCCTGTCAGCGGTTGCTCTTTAC | 716
CTGCACAGGGAAGTGAGTGTCGAGCTCACCGCACCG | 690

Sequence | ETS1 binding intensity
ACAGGTTCAGGAAGCGGCCGTGGTTGTTAGTGGTGT | 639
GAACATGGTCTCCGCTTCCGCCGCAACCTCGGCCTT | 744
AGCGCTTCCCCTTCCGCTGCCGCAGCCGCCGCCTCC | 466
GCGCGGCTCAGGAAGCGACGCGGTTCAGGGAGCGAA | 577
TGGGGTGGGGTGGGAAGTGCCAGCGGTCTGGGTGTC | 486
TGTTGCACATGTTCAGGATGTGGTAGACAGCTTTCA | 3040
ATGACTTAGCAACATCCTGACAACCACTACATTGTC | 420
GGAGTGAGGAGGAAGCGGAGGCGAGACCGCGCTCAA | 399
CTTGTTATCCTTCCGGAGGCGGTAACTCATGAGAGA | 352
CTCTGAAGGAAGTGATGTTAGACGGCTGTGGGTGGT | 785
GGTCACATCCTTTCCCTTCTGTGTCTCAGCCGCAGT | 449
CCCGGACCGTTTCCGTGCTGTGGTCCCGGGTTCTGG | 412
GCGCACACATGCTTCCTGTGGTGACTGGGCGCTTCA | 512
GAGAATGAAGAGGAAATGTGGGGACAGACAGAACTG | 1170
CTCCCCCAGCACATCCTCTGCCACCGCTGCCTTTCC | 361
CCAACACGGATACAAAAAATATCTCTCTACCACACT | 531
AACAGATCCTTCCTGGCCCCCACTAGCCACAGGTTT | 421
GGGGGAATGTAGGAAGTATCATCGCCCACAAGAAAG | 807
AATAAACAGGAAGGTCTCTTGGAGCTGTGGTCTTGG | 1110
CTCGGAGCGGAACTACTAGGGTGGTTTCTCCTGAGG | 336
